The record followed here is PubChem BioAssay AID624504 (Sanford-Burnham Center for Chemical Genomics, 2012).

Out of some 5,000 compounds screened, about 3,900 (78%) were called active. Rule as the data show it: active = inhibition above about 22%; inactive = the rest. So high a share suggests a set chosen from earlier hits. These entries were drawn from the full list.

The nature of this test: fluorescence retest of MPTP screen hits in isolated mitochondria, single concentration (AID 624504).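 Also: 0% = DMSO vehicle and 100% = positive control.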 The settings on record: membrane potential, Rhodamine 123 fluorescence, at 10 µM, active compounds read high.
As for `Cc1cc(C)c(NC(=O)C[N+](C)(C)CC(O)COc2cccc3ccccc23)c(C)c1` (stereo not drawn), the inhibition is -17% (inactive).

Regarding `COc1ccc2c(c1)c(=Cc1ccc(N(C)C)cc1)c1cc(-c3ccccc3)[n+](C)n12`, the inhibition was 79.7% (active).

For `CCOC(=O)N1CCN(C(=O)C2CCN(c3ncnc4c3sc3cccc(F)c34)CC2)CC1`, the inhibition was 94.4% (active).

On to `S=C(NCc1ccc(Cl)cc1)NC12CC3CC(CC(C3)C1)C2`, for which the inhibition was 83.4% (active).

Turning to `CC(C)OCCCNc1ncnc2c1[nH]c1ccc(F)cc12`, the inhibition was 110% (active).

`COc1ccc(CC(=O)Nc2nc(-c3ccc(F)c(F)c3)cs2)cc1OC`: the inhibition was 94.5% (active).

`CN1CCC[C@@H]1CCO[C@](C)(c1ccccc1)c1ccc(Cl)cc1`: the inhibition was -12.2% (inactive).

With `CCCOc1ccc(C(=O)C(CCC(CNCC)C(=O)c2ccc(OCCC)cc2)CNCC)cc1` (stereo not drawn), the inhibition is -13.8% (inactive).

As for `CCCOc1ccc(Cc2c(Cl)nc(SC)nc2NC)cc1`, the inhibition was 93.6% (active).

`C=CCC1(CC=C)CCCN1C(=O)c1cc(COc2ccc(-n3cncn3)cc2)on1`: the inhibition was 103% (active).

On to `COc1ccc(S(=O)(=O)Nc2ccc3oc(C)c(C(C)=O)c3c2)cc1`, for which the inhibition was 63.9% (active).

As to `CCOC(=O)c1cc2cc(-c3c(C(=O)OCC)oc4cc(O)cc(O)c4c3=O)ccc2o1`, the inhibition was 47.3% (active).

Consider `O=C(/C=C(O)/C=C/c1ccc(O)cc1)/C=C/c1ccc(O)cc1`, for which the inhibition was 70.7% (active).

Take `CCCc1ccc(-c2c(C)sc(NC(=O)c3ccnn3C)c2C#N)cc1`: the inhibition is 90.5% (active).

With `c1ccc2c(CSCc3nc4ccccc4[nH]3)cccc2c1`, the inhibition is 55.6% (active).

As to `O=C(Cc1cccc2ccccc12)NNC(=O)Nc1ccc(Cl)cc1`, the inhibition is 85.8% (active).

Turning to `N=c1n(Cc2ccc(Cl)cc2)c2ccccc2n1CC(O)c1ccco1` (stereo not drawn), the inhibition is 4.39% (inactive).

Turning to `O=c1c2ccccc2nc2n1C(CSCc1cccc(C(F)(F)F)c1)CS2` (stereo not drawn), the inhibition is 80.9% (active).

For the compound `COc1cccc(CNc2nc(NCc3cccs3)nc3ccsc23)c1`, the inhibition is 102% (active).

On to `S=C(Nc1cccc(Br)c1)N1CCn2cccc2C1c1cccnc1` (stereo not drawn), for which the inhibition was 94.4% (active).

Consider `Cc1cc(C(=O)CSc2nc(N)cc(=O)[nH]2)c(C)n1Cc1ccco1`, for which the inhibition was 46.4% (active).

With `O=C(NCCNc1ccc([N+](=O)[O-])cc1)c1cccc2c(Br)cccc12`, the inhibition is 84.9% (active).

With `CSc1nsc(NC(=O)Nc2ccccc2)n1`, the inhibition is 89.7% (active).

`Cc1c(NC(=S)NCc2ccc(F)cc2)cccc1[N+](=O)[O-]`: the inhibition was 78.8% (active).

For the compound `CCCCN(CCCC)CCC(O)c1cc2c(Cl)cc(Cl)cc2c2cc(C(F)(F)F)ccc12` (stereo not drawn), the inhibition is -7.09% (inactive).

Consider `NS(=O)(=O)c1ccc(NC(=S)Nc2ccc(Br)c(Cl)c2)cc1`, for which the inhibition was 76% (active).

Consider `Cc1cc(C(=O)CSc2nc(N)cc(=O)[nH]2)c(C)n1-c1cccc(F)c1`, for which the inhibition was 59% (active).

`COc1cccc(CNS(=O)(=O)c2ccc3c(c2)CC(C)N3C(=O)C2CCC2)c1` (stereo not drawn): the inhibition is 91.1% (active).

For `Cc1cccc(OCCNC(=O)CSc2ccc(C(F)(F)F)cc2[N+](=O)[O-])c1`, the inhibition is 81.3% (active).

Turning to `Cc1cccc(NC(=S)Nc2ccc(Br)cc2)c1`, the inhibition is 102% (active).

In the case of `O=C(CCN1C(=O)/C(=C/c2cccs2)SC1=S)NNC(=O)c1cccc(O)c1`, the inhibition was 49% (active).

For the compound `Cc1nc2ccccc2cc1OCc1ccc(F)cc1`, the inhibition was 100% (active).

`O=C(CSc1nc(-c2ccccc2)cs1)Nc1cccc([N+](=O)[O-])c1`: the inhibition was 80.1% (active).

As to `C/C(=N\NC(=O)c1ccc(C)cc1)C1C(=O)c2ccccc2C1=O`, the inhibition is 58% (active).

`COc1ccc(Sc2ccc(NC(=O)c3cccc(Cl)c3)cc2C#N)cc1`: the inhibition is 77.8% (active).

Turning to `COC(=O)c1c(C)[nH]c(C(=O)/C=C/c2ccc(Cl)cc2)c1C`, the inhibition is 86.5% (active).

Take `N#Cc1ccc(C(=O)Nc2nc(-c3cccs3)c(C(=O)C(F)(F)F)s2)cc1`: the inhibition was 109% (active).

On to `O=C(NCCOc1ccccc1F)Nc1ccc(Br)cc1`, for which the inhibition is 71.7% (active).

As to `COc1cc(C(=O)Nc2oc(-c3ccccc3)c(-c3ccccc3)c2C#N)cc(OC)c1OC`, the inhibition is 63% (active).

For the compound `Cc1cc(C)cc(OCC(=O)Nc2nc3ccc([N+](=O)[O-])cc3s2)c1`, the inhibition is 62.3% (active).

Consider `Cc1ccc(NC(=O)Nc2nnc(-c3ccncc3)s2)cc1`, for which the inhibition is 81.7% (active).

Turning to `O=[N+]([O-])c1cc(Br)c(O)c(/C=N/Nc2nc3ccccc3s2)c1`, the inhibition is 65.6% (active).

Consider `CC(C)c1ccc(NC(=S)NC2CC3C=CC2C3)cc1` (stereo not drawn), for which the inhibition is 91% (active).

Turning to `CC1(C)CC(=O)c2sc(N)nc2C1`, the inhibition was 1.93% (inactive).

For the compound `Cc1ccc(S(=O)(=O)N(CC(=O)Nc2cccc([N+](=O)[O-])c2)Cc2ccc(Cl)cc2)cc1`, the inhibition is 88.5% (active).

`CC1=C/C(=N\OS(=O)(=O)c2ccccc2)C=CC1=O`: the inhibition was 92.7% (active).

For the compound `CC(NC(=S)Nc1ccccc1)C1COc2ccccc2O1` (stereo not drawn), the inhibition is 87% (active).

As for `COc1ccc(-c2nc3cc(C)ccn3c2NC2CCCCC2)cc1SC1CCCCC1`, the inhibition was 77.5% (active).

Consider `Cn1nccc1C(=O)NC1CCCc2c1cnn2-c1ccc(F)cc1F` (stereo not drawn), for which the inhibition was 101% (active).

In the case of `CCOC(=O)c1ccc(NC(=O)Cn2cnc3cc(C)c(C)cc32)cc1`, the inhibition is 88.8% (active).

Take `O=C(Nc1nnc(SCc2ccccc2Cl)s1)c1cccc([N+](=O)[O-])c1`: the inhibition is 79.5% (active).

`CCCc1cc(=S)n2c([nH]c3ccccc32)c1C#N`: the inhibition was 80.9% (active).

For the compound `Fc1ccccc1CNC(=S)Nc1ccc(Cl)cc1`, the inhibition is 90.7% (active).

Regarding `Cc1cccc(COc2ccccc2/C=N/Nc2ccc([N+](=O)[O-])cc2)c1`, the inhibition was 81.5% (active).

As to `O=C(C/C(=N\NC(=O)c1ccccc1Br)C(F)(F)F)c1cccs1`, the inhibition was 82.3% (active).

For `COc1cccc(CNc2nc(NCc3ccccc3OC)nc3ccsc23)c1`, the inhibition was 121% (active).

For the compound `Oc1c(Br)cccc1/C=N/Nc1c(F)c(F)c(F)c(F)c1F`, the inhibition is 72.3% (active).

Take `CC(C)(C)c1ccc(SCCc2ccncc2)cc1`: the inhibition is 98.5% (active).

In the case of `CCCc1[nH]nc2c1C(c1c(C)nn(-c3ccccc3)c1Cl)C(C#N)=C(N)O2` (stereo not drawn), the inhibition is -3.33% (inactive).

For `O=C(CSCc1ccc(Br)cc1)Nc1ccc(S(=O)(=O)N2CCCCCC2)cc1`, the inhibition is 80.4% (active).

With `O=C(c1ccc(Cl)cc1)c1ccc(OCC(O)CN2CCCCC2)cc1` (stereo not drawn), the inhibition was -2.35% (inactive).

Consider `COc1ccc(S(=O)(=O)NCCCCOc2ccc(Cl)cc2)cc1`, for which the inhibition was 88.4% (active).

As to `NC[C@H](Cc1ccccc1)NCCc1cc(C(F)(F)F)cc(C(F)(F)F)c1`, the inhibition was -12% (inactive).

For the compound `CC(NC(=S)Nc1ccc(OC(F)F)cc1)c1ccc(F)cc1` (stereo not drawn), the inhibition was 93.7% (active).

`CN(c1cccc(NC(=O)Nc2ccc(Cl)cc2)c1)S(C)(=O)=O`: the inhibition is 91.2% (active).

With `CC(C)S(=O)(=O)c1csc(NC(=O)Nc2ccc(Cl)cc2)c1Cl`, the inhibition was 90.1% (active).

As for `O=C(Cc1ccc(-n2c(=O)[nH]c3ccccc3c2=O)cc1)N1CCN(c2cccc(Cl)c2)CC1`, the inhibition is 49.8% (active).

Turning to `Cc1nc(N2CCOCC2)c2c(C)c(C(=O)Nc3ccc(C(F)(F)F)cc3)sc2n1`, the inhibition is 81.9% (active).

With `C=CC[n+]1c(-c2ccc(C)cc2)csc1NNC(=O)Nc1ccccc1`, the inhibition is 83.2% (active).

On to `Cc1nnc(SC(C(=O)Nc2cc(Cl)cc(Cl)c2)c2ccccc2)[nH]c1=O` (stereo not drawn), for which the inhibition is 86.5% (active).

With `O=C(Nc1cccc(Cl)c1)Nc1ccccc1NS(=O)(=O)c1cccs1`, the inhibition was 89.6% (active).

As for `CCOC(=O)N1CCN(C(=O)c2ccc3c(c2)N(Cc2ccc(C)cc2)CCS3)CC1`, the inhibition is 63.9% (active).

In the case of `Cc1ccc(NC(=O)CN(C)CC(=O)Nc2cccc(F)c2)cc1[N+](=O)[O-]`, the inhibition is 100% (active).

For `O=C(Nc1cccc(C(F)(F)F)c1)c1ccc(N2CCNCC2)c([N+](=O)[O-])c1`, the inhibition is -27% (inactive).

As for `O=C(NNc1ccccc1Cl)C(O)(c1cccc(C(F)(F)F)c1)c1cccc(C(F)(F)F)c1`, the inhibition was 83.9% (active).

Consider `CCCC(C(=O)OCCN(CC)CC)(c1ccccc1)c1ccccc1`, for which the inhibition was 4.44% (inactive).

`Cc1cccc(NC(=S)Nc2ccc(Cl)c(Cl)c2)c1`: the inhibition is 90.8% (active).

For `CN(C)Cc1ccccc1C1(O)c2ccccc2CSc2ccccc21` (stereo not drawn), the inhibition is -8.88% (inactive).

For the compound `CN(c1ccccc1)S(=O)(=O)c1cccc(NC(=O)Cc2ccc(Cl)cc2)c1`, the inhibition was 81.2% (active).

For `Cc1oc2cc([N+](=O)[O-])c(O)c([N+](=O)[O-])c2c1C(=O)c1ccc(Br)cc1`, the inhibition is 61.8% (active).

Consider `CS(=O)(=O)N(CC(=O)Nc1ccc(Cl)c(Cl)c1)C1CCCCC1`, for which the inhibition is 82.4% (active).

Regarding `COc1cc(NC(=O)c2ccccc2NS(=O)(=O)c2ccc(Cl)s2)cc(OC)c1`, the inhibition is 75.8% (active).

`CCc1ccc(Nc2n[n+](-c3ccccc3)c(-c3cccc(Cl)c3Cl)s2)cc1`: the inhibition is 86.2% (active).

`Cc1ccc(C)c(NC(=S)NNC(=S)Nc2ccc(C(C)C)cc2)c1`: the inhibition is 85.3% (active).

For the compound `O=C(/C=C/c1ccc(F)cc1)Nc1cccc(S(=O)(=O)Nc2cccc(C(F)(F)F)c2)c1`, the inhibition is 69.5% (active).

As to `CCCC[C@@H]1CN=C(N)N1CCc1cc(C(F)(F)F)cc(C(F)(F)F)c1`, the inhibition is -7.58% (inactive).

As for `O=C(Nc1cccc(F)c1)c1coc(=O)c(Br)c1`, the inhibition was 77.9% (active).

Consider `O=C(Nc1nc2c(F)cc(F)cc2s1)C1COc2ccccc2O1` (stereo not drawn), for which the inhibition is 76.6% (active).

`COc1cc(NC(=O)Nc2ccc(C)cc2)cc([N+](=O)[O-])c1`: the inhibition was 95.5% (active).

Consider `COC(=O)c1ccc(NC(=O)c2ccccc2NS(=O)(=O)c2ccccc2)cc1`, for which the inhibition is 93.2% (active).

Turning to `Clc1ccc(-c2cc(C3CCNCC3)[nH]n2)c(Cl)c1`, the inhibition is -10.4% (inactive).

On to `Fc1ccc2[nH]c3c(N4CCSCC4)ncnc3c2c1`, for which the inhibition was 94% (active).

Consider `S=C(NCCc1ccccc1)NCc1ccccc1Cl`, for which the inhibition was 67.2% (active).

As for `CCCCOC(=O)CNc1nnc(SCC(=O)OCC)[nH]c1=O`, the inhibition was -7.97% (inactive).

With `CC(=O)c1c(C)[nH]c(C(=O)OCC(=O)Nc2sc3c(c2C#N)CCCC3)c1C`, the inhibition is 82.4% (active).

As to `O=C1CC(c2ccccc2)=NN1c1ccc([N+](=O)[O-])cc1`, the inhibition was 77.6% (active).

Regarding `O=C(NCCCN1CCN(c2ccc(F)cc2)CC1)Nc1ccc([N+](=O)[O-])cc1`, the inhibition was 89.6% (active).

`Cc1nn(C)cc1CNC(=O)Nc1ccc(Cl)cc1`: the inhibition was 96.6% (active).

On to `COc1cc(NS(=O)(=O)c2ccc(NC(C)=O)cc2)cc(OC)c1`, for which the inhibition was 47.9% (active).

On to `Cc1ccc(-c2noc(CCC(=O)Nc3ccccc3N3CCN(C)CC3)n2)cc1`, for which the inhibition was -2.79% (inactive).

Consider `O=C(NC(Nc1nc2ccc([N+](=O)[O-])cc2s1)(C(F)(F)F)C(F)(F)F)c1ccccc1`, for which the inhibition was 81.4% (active).

Consider `Cc1nc2nc(SCC(=O)Nc3cccc(F)c3)[nH]c2cc1Br`, for which the inhibition is 81.1% (active).

For `CC(=O)c1ccc(NC(=O)Nc2ccc([N+](=O)[O-])cc2C)cc1`, the inhibition is 90.3% (active).

As to `Cc1nnc(NC(=O)Nc2ccc(Cl)c(Cl)c2)s1`, the inhibition was 94% (active).

On to `Cc1ccc(NC(=S)NC(NC(=O)Cc2cccc3ccccc23)C(Cl)(Cl)Cl)cc1` (stereo not drawn), for which the inhibition is 70.9% (active).

As for `O=C(Nc1ccccc1)c1ccccc1NC(=O)C(F)(F)F`, the inhibition was 85% (active).

Regarding `COc1ccc(NS(=O)(=O)c2ccc(Oc3c(C#N)cccc3C#N)cc2)cc1`, the inhibition was 75.8% (active).

Turning to `CCNCCC(=O)N1c2ccccc2Sc2ccc(NC(=O)OCC)cc21`, the inhibition is -7.23% (inactive).
